In PubChem BioAssay one finds z-score data, which are given here for 40 molecules.

The source made the active and inactive calls.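 The calls were made as follows: active = mean z-score across replicates of 1.96 or higher in either the MELAS or the Rieske mutant cell line; inactive = the rest.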

One test is described as follows: survival rescue of mitochondrial mutant cells in low glucose, primary screen, MELAS cybrids, Rieske KO mouse fibroblasts, CellTiter-Glo (AID 1508586).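 Also: test concentration not given here; z relative to plate mean and SD of compound and empty wells.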 As to conditions: MELAS cybrid survival, CellTiter-Glo 48 h, stronger effect = higher value. For orientation: Cellular ATP, detected with luciferase, serves as a proxy for viable cell number.
As for `CC(=O)Nc1cccc(-c2nn(CC(=O)Nc3cnn(C)n3)c3ccccc23)c1`, the z-score was -0.345 (inactive).
On to `Cc1cc(NC(=O)Cn2ncc3cc(-c4ccc(F)c(F)c4)ccc32)n(C)n1`, for which the z-score was 0.668 (inactive).
Still for that read-out and setting: the result for `O=C(O)CCC(=O)Nc1ccc(Br)cn1` reads 0.399 (inactive); that for `CC(C)SC1OC(CO)C(O)C(O)C1O` (stereo not given), -0.322 (inactive).
Same read-out and setting: the result for `COC1C=CO[C@@]2(C)Oc3c(C)c(O)c4c(O)c(c(C=NN5CCN(C6CCCC6)CC5)c(O)c4c3C2=O)NC(=O)C(C)=CC=CC(C)C(O)C(C)C(O)C(C)C(OC(C)=O)C1C` (stereo not given in full) reads -0.432 (inactive); that for `Cc1nsc(NC(=O)N[C@@H]2CCCC[C@H]2c2ccccc2)n1`, 0.535 (inactive); that for `O=C(c1ccnc(Cl)c1)N1CCc2[nH]nc(C3CCC3)c2C1`, -0.36 (inactive).
Take `Cc1cc(C)nc(-c2cnn(CC(=O)Nc3cnn(C)n3)c2)n1`: the z-score was 0.0131 (inactive).
Still for that read-out and setting: next, `O=C(O)c1ccc(-c2ccccc2[N+](=O)[O-])o1`: -0.508 (inactive); `O=C(NCC(c1ccccc1)c1ccccc1)Nc1nncs1`: -0.117; `O=C1NCC(=O)N2CCCC12` (stereo not given): -0.237 (inactive).
`CCc1nc(NC(=O)NCCc2nc(-c3ccc(C)cc3)no2)nn1C`: the z-score is 1.58 (inactive).
Same read-out and setting: the result for `CC1(C)CC(=O)c2c(N)ncnc2C1` reads 0.568 (inactive).
The same measure, in the same setting: the result for `Cc1nsc(NC(=O)N2CCCCC2c2nc(C(C)C)no2)n1` (stereo not given) reads -0.274 (inactive); that for `O=C(Cn1nc(Cc2ccccc2)c2ccccc2c1=O)NCCc1ccco1`, 1.48 (inactive).
`COc1ccccc1C(=O)N1CCC(n2cc(-c3ccccn3)nn2)CC1`: the z-score is 0.129 (inactive).
As to `NS(=O)(=O)c1ccc(F)cc1`, the z-score is 0.294 (inactive).
On the same count and under the same terms, the result for `O=C(Nc1n[nH]c(-c2ccco2)n1)N1CCc2ccccc2C1` reads 1.17; that for `Cc1csc(CNC(=O)Cc2csc(-c3ccccc3)n2)n1`, 0.125 (inactive); that for `O=C(NCc1ccccn1)c1ccc(Oc2ccccc2)cc1`, 0.509 (inactive).
For the molecule `COc1cccc2c(=O)n(Cc3ccc4ncccc4c3)cnc12`, the z-score was -0.263 (inactive).
The molecule `CCNC(=O)c1cccnc1N1CCN(c2ccc(Cl)cc2)CC1` displayed a z-score of -0.247.
As for `CN=C(NC)NCc1ccccc1`, the z-score is 0.186 (inactive).
Consider `Cc1nsc(NC(=O)NC2Cc3ccccc3C2)n1`, for which the z-score is 0.128 (inactive).
For `Cc1c(Br)c(=O)oc2c(Br)c(O)ccc12`, the z-score was 0.723 (inactive).
Take `CCc1noc(Cn2cnc3sc4c(c3c2=O)CCC(C)C4)n1` (stereo not given): the z-score was 0.0666 (inactive).
As for `O=c1c2nccnc2ncn1Cc1ccc2nsnc2c1`, the z-score was -0.0326 (inactive).
On to `O=c1ccn2c(n1)OC1C(O)C(CO)OC12` (stereo not given), for which the z-score was 0.627 (inactive).
For `NCC1OC(OC2C(CO)OC(OC3C(O)C(N)CC(N)C3OC3OC(CO)C(O)C(O)C3N)C2O)C(N)C(O)C1O` (stereo not given), the z-score is 0.577 (inactive).
In the case of `CCn1ncc(NC(=O)Cn2nc(C)c(-c3ccc(-n4cccn4)cc3)c2C)n1`, the z-score is -1.09 (inactive).
In the case of `O=S(=O)(Nc1cc(-c2cccs2)nn1-c1ccc(F)cc1)c1cccc(F)c1`, the z-score is 0.0617 (inactive).
The same measure, in the same setting: next, `CN1CCC(CN(C)Cc2ccc(-c3nc(-c4ccncc4)cc(=O)[nH]3)cc2)CC1`: 0.0899 (inactive); `CSc1ccccc1C(=O)N1CCc2[nH]nc(COc3ccccc3)c2C1`: -0.515 (inactive).
Regarding `c1ccc2c(c1)OCC(CNc1ncnc3nc[nH]c13)O2` (stereo not given), the z-score is -0.539 (inactive).
Take `O=C(Nc1c[nH]c2ccccc12)c1cccnc1`: the z-score is -0.289 (inactive).
For the molecule `CCn1ncc2[nH]c(-c3cnn(C)c3-c3ccccc3)nc21`, the z-score was -0.346 (inactive).
As to `Cc1cc(-c2cnn(CC(=O)Nc3ccnn3Cc3ccccc3)c2)nc(N)n1`, the z-score was -0.562 (inactive).
The same measure, in the same setting: the result for `Cc1cccc(C)c1OCC(=O)O` reads 0.26 (inactive); that for `Cc1cc(=O)oc2cc(OC3OC(CO)C(O)C(O)C3O)ccc12` (stereo not given), 0.734 (inactive); that for `O=C1CN(c2ncnc3nc[nH]c23)CCN1Cc1cccc(F)c1`, -0.258 (inactive).

The same test, now with this note: Rieske KO mouse fibroblast survival, CellTiter-Glo 72 h.
As for `CC(=O)Nc1cccc(-c2nn(CC(=O)Nc3cnn(C)n3)c3ccccc23)c1`, the z-score worked out at 0.241.
Consider `Cc1cc(NC(=O)Cn2ncc3cc(-c4ccc(F)c(F)c4)ccc32)n(C)n1`, for which the z-score was -0.0382.
Regarding `O=C(O)CCC(=O)Nc1ccc(Br)cn1`, the z-score was -0.113.
On to `CC(C)SC1OC(CO)C(O)C(O)C1O` (stereo not given), for which the z-score was -0.813.
On the same count and under the same terms, the result for `COC1C=CO[C@@]2(C)Oc3c(C)c(O)c4c(O)c(c(C=NN5CCN(C6CCCC6)CC5)c(O)c4c3C2=O)NC(=O)C(C)=CC=CC(C)C(O)C(C)C(O)C(C)C(OC(C)=O)C1C` (stereo not given in full) reads -0.0629; that for `Cc1nsc(NC(=O)N[C@@H]2CCCC[C@H]2c2ccccc2)n1`, -0.546.
With `O=C(c1ccnc(Cl)c1)N1CCc2[nH]nc(C3CCC3)c2C1`, the z-score came out at 0.475.
The molecule `Cc1cc(C)nc(-c2cnn(CC(=O)Nc3cnn(C)n3)c2)n1` yielded a z-score of -0.562.
In turn, `O=C(O)c1ccc(-c2ccccc2[N+](=O)[O-])o1` yielded a z-score of -0.463.
Still for that read-out and setting: the result for `O=C(NCC(c1ccccc1)c1ccccc1)Nc1nncs1` reads 3.64.
Same read-out and setting: next, `O=C1NCC(=O)N2CCCC12` (stereo not given): -0.595; `CCc1nc(NC(=O)NCCc2nc(-c3ccc(C)cc3)no2)nn1C`: -0.075.
For the molecule `CC1(C)CC(=O)c2c(N)ncnc2C1`, the z-score was -0.422.
`Cc1nsc(NC(=O)N2CCCCC2c2nc(C(C)C)no2)n1` (stereo not given): the z-score was -0.381.
Same read-out and setting: next, `O=C(Cn1nc(Cc2ccccc2)c2ccccc2c1=O)NCCc1ccco1`: 0.664; `COc1ccccc1C(=O)N1CCC(n2cc(-c3ccccn3)nn2)CC1`: -0.319; `NS(=O)(=O)c1ccc(F)cc1`: -0.158.
The same measure, in the same setting: the result for `O=C(Nc1n[nH]c(-c2ccco2)n1)N1CCc2ccccc2C1` reads 3.81.
Same read-out and setting: next, `Cc1csc(CNC(=O)Cc2csc(-c3ccccc3)n2)n1`: 0.0782; `O=C(NCc1ccccn1)c1ccc(Oc2ccccc2)cc1`: -0.417; `COc1cccc2c(=O)n(Cc3ccc4ncccc4c3)cnc12`: -0.193.
For `CCNC(=O)c1cccnc1N1CCN(c2ccc(Cl)cc2)CC1`, the z-score stood at 2.02.
In the case of `CN=C(NC)NCc1ccccc1`, the z-score was -0.223.
`Cc1nsc(NC(=O)NC2Cc3ccccc3C2)n1`: the z-score was -0.355.
Regarding `Cc1c(Br)c(=O)oc2c(Br)c(O)ccc12`, the z-score was -0.168.
Still for that read-out and setting: the result for `CCc1noc(Cn2cnc3sc4c(c3c2=O)CCC(C)C4)n1` (stereo not given) reads 0.0902; that for `O=c1c2nccnc2ncn1Cc1ccc2nsnc2c1`, -0.667; that for `O=c1ccn2c(n1)OC1C(O)C(CO)OC12` (stereo not given), -0.112.
The same measure, in the same setting: the result for `NCC1OC(OC2C(CO)OC(OC3C(O)C(N)CC(N)C3OC3OC(CO)C(O)C(O)C3N)C2O)C(N)C(O)C1O` (stereo not given) reads -0.435.
As to `CCn1ncc(NC(=O)Cn2nc(C)c(-c3ccc(-n4cccn4)cc3)c2C)n1`, the z-score stood at 1.3.
With `O=S(=O)(Nc1cc(-c2cccs2)nn1-c1ccc(F)cc1)c1cccc(F)c1`, the z-score came out at 0.524.
Regarding `CN1CCC(CN(C)Cc2ccc(-c3nc(-c4ccncc4)cc(=O)[nH]3)cc2)CC1`, the z-score came to 0.164.
Still for that read-out and setting: the result for `CSc1ccccc1C(=O)N1CCc2[nH]nc(COc3ccccc3)c2C1` reads 0.374.
Same read-out and setting: next, `c1ccc2c(c1)OCC(CNc1ncnc3nc[nH]c13)O2` (stereo not given): 0.778; `O=C(Nc1c[nH]c2ccccc12)c1cccnc1`: -0.312.
Molecule `CCn1ncc2[nH]c(-c3cnn(C)c3-c3ccccc3)nc21` returned a z-score of -0.221.
Still for that read-out and setting: the result for `Cc1cc(-c2cnn(CC(=O)Nc3ccnn3Cc3ccccc3)c2)nc(N)n1` reads 0.0522.
Regarding `Cc1cccc(C)c1OCC(=O)O`, the z-score was 0.0496.
`Cc1cc(=O)oc2cc(OC3OC(CO)C(O)C(O)C3O)ccc12` (stereo not given) gave a z-score of -0.54.
Molecule `O=C1CN(c2ncnc3nc[nH]c23)CCN1Cc1cccc(F)c1` came in with a z-score of -0.742.
